Assay results published in PubChem BioAssay (Tox21).
Inconclusive results are not listed. Where a call stands in place of a potency, no number is given. The source made the active and inactive calls. Calls follow the shape of the full dose curve.

Key:
[1] = target: Acetylcholinesterase (Homo sapiens) (UniProt P22303); test: Acetylcholinesterase (AChE) small molecule antagonists: enzyme-based qHTS assay (AID 1347397); details: Potency: AChE enzyme activity inhibition; outcome: AChE enzyme activity inhibition; series mostly up to 115 µM; also: nearly all actives have a fitted effect of over 55% in size
Method in brief: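 Recombinant human AChE (50 mU/mL) preincubated with compound 30 min at room temperature; acetylthiocholine plus DTNB then added, and thiocholine formation read colorimetrically after 10 min at room temperature. DMSO served as vehicle control.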

[2] = target: Acetylcholinesterase (Homo sapiens) (UniProt P22303); test: Acetylcholinesterase (AChE) small molecule antagonists: fluorescence cell-based qHTS assay (AID 1347398); details: SH-SY5Y cells; Potency: AChE activity; outcome: AChE activity; series mostly up to 115 µM; also: nearly all actives have a fitted effect of over 50% in size
Method in brief: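 SH-SY5Y cells (2000/well), attached overnight, incubated with compound 30 min at 37 C. Acetylthiocholine plus Thiolite Green then added for 40 min at room temperature. Thiocholine fluorescence (Ex/Em 490/520 nm) reports cellular AChE activity.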

[3] = target: Acetylcholinesterase (Homo sapiens) (UniProt P22303); test: Acetylcholinesterase (AChE) small molecule antagonists: enzyme-based qHTS assay with human liver microsomes (AID 1347399); details: Potency: qHTS inhibition; outcome: qHTS inhibition; series mostly up to 115 µM; also: nearly all actives have a fitted effect of over 60% in size
Method in brief: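 Recombinant human AChE (50 mU/mL in the enzyme mix) and human liver microsomes (0.25 mg/mL final) were preincubated with compound and NADPH (0.25 mg/mL final) for 30 min at 37 C. Acetylthiocholine/DTNB was then added; thiocholine was read colorimetrically after 10 min at room temperature.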
Potency is read from the fitted curve at half-maximal effect.

Acetylcholinesterase (Homo sapiens), sequence (P22303 whole entry, looked up): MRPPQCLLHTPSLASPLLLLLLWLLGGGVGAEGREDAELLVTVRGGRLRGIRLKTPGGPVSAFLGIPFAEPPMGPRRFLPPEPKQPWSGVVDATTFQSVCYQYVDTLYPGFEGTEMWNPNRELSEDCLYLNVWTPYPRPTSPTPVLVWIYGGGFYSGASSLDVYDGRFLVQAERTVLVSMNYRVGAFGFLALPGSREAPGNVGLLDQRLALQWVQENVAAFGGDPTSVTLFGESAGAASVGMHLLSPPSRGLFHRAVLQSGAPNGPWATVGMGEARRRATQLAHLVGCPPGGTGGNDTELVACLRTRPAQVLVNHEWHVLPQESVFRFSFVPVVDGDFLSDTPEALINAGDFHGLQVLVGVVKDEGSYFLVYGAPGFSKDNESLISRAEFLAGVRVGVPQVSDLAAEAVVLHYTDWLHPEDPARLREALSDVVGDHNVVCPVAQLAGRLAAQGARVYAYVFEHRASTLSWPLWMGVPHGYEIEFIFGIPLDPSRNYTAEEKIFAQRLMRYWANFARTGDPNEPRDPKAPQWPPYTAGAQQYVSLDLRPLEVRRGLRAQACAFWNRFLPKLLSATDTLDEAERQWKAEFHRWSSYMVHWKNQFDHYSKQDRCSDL

| SMILES | Potency [1] | Potency [2] | Potency [3] |
| --- | --- | --- | --- |
| CCCC(CC)CCCCCCCN (stereo not drawn) | inactive | inactive | inactive |
| CCCCCCOC(=O)CC(CC(=O)OCCCCCC)(OC(=O)CCC)C(=O)OCCCCCC | inactive | inactive | inactive |
| [O-][n+]1cccc(/C(Cl)=N/OC[C@@H](O)CN2CCCCC2)c1 | inactive | inactive | inactive |
| Nc1ccc(Cl)c([N+](=O)[O-])c1 | inactive | inactive | inactive |
| CCCCCCCCCCCC(=O)NCCCN(C)C | inactive | 31.7 µM (active) | inactive |
| CN1CCN(C2=Nc3ccccc3Oc3ccc(Cl)cc32)CC1 | inactive | inactive | inactive |
| CCCCCCCC(=O)N(C)C | inactive | inactive | inactive |
| CCCCCCCCOCCCN | inactive | inactive | inactive |
| CC12CCC(C(=O)C1=O)C2(C)C (stereo not drawn) | inactive | inactive | inactive |
| CCCC[N+](C)(CCCC)CCCC | inactive | inactive | inactive |
| CC(=O)OCCC(C)CC(C)(C)C (stereo not drawn) | inactive | inactive | inactive |
| CC(C)(C)c1cc(CCC(=O)OCCSCCOC(=O)CCc2cc(C(C)(C)C)c(O)c(C(C)(C)C)c2)cc(C(C)(C)C)c1O | inactive | inactive | inactive |
| NCCCCCCNCCCCCCN | inactive | 39.3 µM (active) | inactive |
| O=[Si]=O | inactive | inactive | inactive |
| CCC(C)OC(C)CC (stereo not drawn) | inactive | inactive | inactive |
| Clc1nnc(Cl)c2ccccc12 | inactive | inactive | inactive |
| O=CC(=O)c1ccccc1 | 5.03 µM (active) | 0.283 µM (active) | 35.6 µM (active) |
| c1ccc(-c2nc[nH]c2-c2ccccc2)cc1 | inactive | inactive | inactive |
| CCCCCCCC[P+](CCCCCCCC)(CCCCCCCC)CCCCCCCC | 22.3 µM (active) | 62.9 µM (active) | inactive |
| CN1CCC(=C2c3ccccc3CC(=O)c3sccc32)CC1 | inactive | inactive | inactive |
| COc1ccc(-c2cc(=O)c3c(O)cc(O[C@@H]4O[C@H](CO[C@@H]5O[C@@H](C)[C@H](O)[C@@H](O)[C@H]5O)[C@@H](O)[C@H](O)[C@H]4O)cc3o2)cc1O | inactive | inactive | inactive |
| CNCc1cc(F)ccc1Oc1ccc(Cl)c(Cl)c1 | inactive | inactive | inactive |
| Oc1ccc(-c2ccc(O)cc2)cc1 | inactive | inactive | inactive |
| Cc1cc(=O)oc2cc(O[C@@H]3SC[C@@H](O)[C@H](O)[C@H]3O)ccc12 | inactive | inactive | inactive |
| CCN1CCN(c2cc3c(cc2F)c(=O)c(C(=O)O)cn3C2CC2)CC1 | inactive | inactive | inactive |
| Cc1ccc(N)cc1O | inactive | inactive | inactive |
